Results taken from PubChem BioAssay (NCATS).
Inconclusive results are not listed. The source made the active and inactive calls. Calls come from the whole dose curve; as a rule, active = well fitted cell-killing curve with a large enough effect; inconclusive = small, poorly fitted or top-dose-only effect, or effect the other way; inactive = no such curve, though single readings can be large or run the other way.

Assay: Quantitative High-Throughput drug screen in 47 multiple myeloma cell lines against the NCATS MIPE library collection: AMO1_DSMZ cell viability assay (AID 1918927; note: nearly all actives have a fitted effect of over 30% in size)
Conditions: AMO1 myeloma cells viability, CellTiter-Glo ATP luminescence, 48 h; series mostly up to 45.8 µM; viability, % of DMSO: at the top concentration
Method in brief: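 Myeloma cells (500 per well) were exposed to MIPE 4.0 compounds by pin transfer and incubated 48 hours at 37C, 5% CO2. Viability was read as ATP by CellTiter-Glo luminescence, normalised to DMSO (100%) and media-only (0%) wells.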
Potency is the fitted concentration of half-maximal effect.

Row | Structure (SMILES) | Potency | viability, % of DMSO
1 | CS(=O)(=O)CCNCc1ccc(-c2ccc3ncnc(Nc4ccc(OCc5cccc(F)c5)c(Cl)c4)c3c2)o1 | 2.35 µM (active) | –
2 | O=c1c(-c2ccc(O)cc2)coc2cc(O)cc(O)c12 | 16.6 µM (active) | –
3 | O=C(C1CCCCC1)N1CC(=O)N2CCc3ccccc3C2C1 (centres undefined) | – | 157% (inactive)
4 | NCCS(=O)(=O)O | – | 135% (inactive)
5 | Cn1cnc2c1c(=O)[nH]c(=O)n2C | 9.35 µM (active) | –
6 | NCCc1cnc[nH]1 | – | 123% (inactive)
7 | NCCCCCC(=O)O | – | 108% (inactive)
8 | CCC1(c2ccccc2)C(=O)NCNC1=O | 10.5 µM (active) | –
9 | CN(C)CCOC(c1ccccc1)c1ccccc1 | – | 113% (inactive)
